# In PubChem BioAssay AID2283260 (EPA ToxCast):
# Records with an inconclusive call do not appear. Activity calls are given as the source filed them. Rule for the calls: active = hit-call score of the fitted dose curve at least 0.9, where 1 is the maximum; inconclusive = response in the unintended direction; inactive = score below 0.9.
# Target: human Complement Component 5, Anaphylatoxin Receptor (C5a), C5AR1 (gene 728) (UniProt P21730)
# Experiment: NVS_GPCR_hC5a: NovaScreen (NVS) G Protein-Coupled Receptor Assay for human Complement Component 5, Anaphylatoxin Receptor (C5a)
# Description: NVS_GPCR_hC5a is a biochemical, single-readout assay that uses extracted gene-proteins from U937 in a cell-free assay. Measurements were taken 2 hours after chemical dosing in a 96-well plate.NVS_GPCR_hC5a is one of one assay component(s) measured or calculated from the NVS_GPCR_hC5a assay. It is designed to make measurements of radioligand binding, a form of binding reporter, as detected with scintillation counting signals by Filter-based radiodetection technology.Data from the assay component NVS_GPCR_hC5a was analyzed into 1 assay endpoint. This assay endpoint, NVS_GPCR_hC5a, was analyzed in the positive analysis fitting direction relative to DMSO as the negative control and baseline of activity. Using a type of binding reporter, loss-of-signal activity can be used to understand changes in the binding as they relate to the gene C5AR1. Furthermore, this assay endpoint can be referred to as a primary readout, because the performed assay has only produced 1 assay endpoint. To generalize the intended target to other relatable targets, this assay endpoint is annotated to the gpcr intended target family, where the subfamily is rhodopsin-like receptor.
# Binding assays used specific radioligands (tritiated, iodinated) with non-radioactive competitive displacement ligands in agonist or antagonist protocols (as indicated) and various reference compounds and inhibitors to titrate specific binding to receptors and transporters. Most enzyme assays (CYPs, kinases, phosphatases, proteases, HDACs) used recombinant protein and specific substrates (fluorescence mostly, some colorimetric and radioactive) and inhibitors, followed by a biochemical separation of substrate and product. All assays for the biochemical HTS were initially run in duplicate at a single concentration (10 uM for CYP450 assays and 25 uM for all others). Assay-chemical combinations meeting a pre-defined threshold (e.g., 30% inhibition and other criteria defined below) were then run in singleton concentration-response format with maximum concentration of 20 uM for CYPs and 50 uM for all others. Each assay was run with positive and negative controls, and concurrent controls on every plate. The follow-up (secondary) screen tested active chemical-pairs in concentration series, as well as a few additional assays not tested in the primary screen, some selected negative inactives, and several cases re-run in the concentration series for confirmatory purposes.
# Sequence of human Complement Component 5, Anaphylatoxin Receptor (C5a), C5AR1 (gene 728) (P21730 whole entry, looked up): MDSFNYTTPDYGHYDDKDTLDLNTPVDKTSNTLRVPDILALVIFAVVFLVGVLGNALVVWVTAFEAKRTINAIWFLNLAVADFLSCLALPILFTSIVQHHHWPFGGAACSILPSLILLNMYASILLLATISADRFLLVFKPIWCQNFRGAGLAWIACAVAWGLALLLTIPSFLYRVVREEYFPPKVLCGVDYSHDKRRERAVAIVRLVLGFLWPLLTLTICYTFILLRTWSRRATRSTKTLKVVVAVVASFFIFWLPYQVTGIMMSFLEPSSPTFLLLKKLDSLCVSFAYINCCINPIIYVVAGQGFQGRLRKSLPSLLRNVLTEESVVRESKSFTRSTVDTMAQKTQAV
Structure (SMILES),outcome,AC50
CCC[CH2][Sn]([Cl])([CH2]CCC)[CH2]CCC,inactive,
COC(=O)c1c(C(F)F)nc(C(F)(F)F)c(C2=NCCS2)c1CC(C)C,inactive,
CCC(C)(C)C(=O)OC1=C(c2ccc(Cl)cc2Cl)C(=O)OC12CCCCC2,inactive,
CCCCCCCCCC,inactive,
CC1(C)C(C=C(Cl)Cl)C1C(=O)OC(C#N)c1cccc(Oc2ccccc2)c1 (centres undefined),inactive,
COc1cc(OC)nc(NC(=O)NS(=O)(=O)c2ncccc2OCC(F)(F)F)n1,inactive,
COc1ccc(C(c2ccc(OC)cc2)C(Cl)(Cl)Cl)cc1,inactive,
CCOC(=O)O[C@H](C)OC(=O)c1ccc2c(c1)cc(C(=O)NC1CCN(C(C)C)CC1)n2Cc1cc(-c2ccc(Cl)s2)on1,,39.6 µM (active)
CCOC(=O)NCCOc1ccc(Oc2ccccc2)cc1,inactive,
C=CCc1cc(S(=O)(=O)c2ccc(O)c(CC=C)c2)ccc1O,inactive,
Oc1ccc(C(c2ccc(O)cc2)C(Cl)(Cl)Cl)cc1,inactive,
CCCCCCCCCC[N+](C)(C)CCCCCCCCCC,,42.3 µM (active)
[Cl-].[Cl-].[Hg+2],,25 µM (active)
C#CCOS(=O)OC1CCCCC1Oc1ccc(C(C)(C)C)cc1 (centres undefined),inactive,
